From PubChem
Compounds with a hit are over-represented: about 17% of the library has one in this group of screens.
DT40 TDP1 no CPT = qHTS for Inhibitors of human tyrosyl-DNA phosphodiesterase 1 (TDP1): qHTS in cells in absence of CPT. DT40 Tdp1-/- hTDP1 cells, no CPT, ATP luminescence, 48 h. actives 15% (n = 420,000). Potency, µM (series often up to 46.2 µM), inactives show top-dose activity change, negative = growth inhibition, usual class: inhibitors. AID 686978, 2013; further: on the % scale 0 is the no-effect control and ±100 the full control effect; nearly all actives have a fitted effect of over 55% in size
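Compound effects on proliferation are scored in DT40 Tdp1-/-;hTDP1 cells in the absence of CPT. ATP levels (CellTiter-Glo luminescence) are recorded after a ≥48 hr, 37 °C incubation.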
TGFb SMAD3 inh = qHTS for Inhibitors of TGF-b | actives 1.2% (n = 410,000) | Potency, µM (series often up to 46.1 µM), inactives show at the top dose activity, negative = inhibition, hits mostly inhibitors | AID 588855, 2011 | HepG2 CAGA-GFP TGF-b/SMAD3 reporter, GFP fluorescence, 18 h; TGF-beta stimulated, 500 pg/mL final; further: on the % scale 0 is the no-effect control and ±100 the full control effect; nearly all actives have a fitted effect of over 65% in size
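Inhibition of TGF-beta-driven CAGA-GFP reporter expression in HEPG2 cells is measured by cellular GFP fluorescence after 18 h stimulation with 500 pg/mL recombinant TGF-beta in 1% FBS medium at 37 degrees C.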
HT1080 IDH1KD tx = qHTS for induction of synthetic lethality in tumor cells producing 2HG: qHTS for the HT-1080-IDH1KD cell line; HT-1080 IDH1 knockdown viability, ATP luminescence, 48 h; Potency, µM (doses to about 46.1 µM), for inactives: top-dose activity, negative = toxicity, actives largely listed as cytotoxic; actives 2% (n = 360,000);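 further: 0% = DMSO wells and -100% = cell-free medium wells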
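Luminescent ATP read-out (CellTiter-Glo, 10 min at room temperature) after 48 h compound exposure at 37 °C gave viability of IDH1-knockdown HT-1080 cells. Activity was normalised to DMSO and cell-free wells, then fitted as concentration-response curves.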
HT1080NT lethal = qHTS for induction of synthetic lethality in tumor cells producing 2HG: qHTS for the HT-1080-NT fibrosarcoma cell line | Potency, µM (titrated, usually from 46.1 µM), for the others: top-dose activity, negative = less viability, usual class: cytotoxic | actives 1.6% (n = 360,000) | AID 686970, 2013 | HT-1080-NT fibrosarcoma viability, CellTiter-Glo ATP luminescence, 48 h;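 further: NT is the 2HG producing partner of a matched IDH1 knockdown line; 0% = DMSO-treated cells and -100% = media-only wells without cells; nearly all actives have a fitted effect of over 55% in size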
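HT-1080-NT; 750 cells/well; 5% FBS RPMI; 48 h compound, 37 degrees C; CellTiter-Glo luminescence; curve fitting and curve-class assignment.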
TDP1 cell CPT = qHTS for Inhibitors of human tyrosyl-DNA phosphodiesterase 1 (TDP1): qHTS in cells in presence of CPT. chicken DT40 Tdp1-/-;hTDP1 cells + 20 nM CPT, ATP luminescence, 48 h. Potency, µM (series often up to 46.2 µM), without a hit: at the highest dose activity change, negative = growth inhibition, hits mostly inhibitors. actives 12% (n = 420,000); further: on the % scale 0 is the no-effect control and ±100 the full control effect; nearly all actives have a fitted effect of over 55% in size
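Chicken DT40 Tdp1-/- cells stably complemented with human TDP1 were seeded at 400 cells/well in medium containing 20 nM camptothecin, exposed to pin-transferred compounds, and grown at 37 °C for at least 48 hr. Viability was read as ATP luminescence.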
HepG2 viability = qHTS for Inhibitors of TGF-b: Cytotox Counterscreen. HepG2 CAGA-GFP viability, ATP luminescence, 18 h. Potency, µM (top dose mostly 46.1 µM), inactives show at the highest dose activity change, negative = cytotoxicity, usual class: cytotoxic. actives 0.76% (n = 410,000). AID 588856, 2011
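HepG2 CAGA-GFP cells (1000/well, DMEM with 1% FBS) received compound, then TGF-beta at 500 pg/mL final, and were incubated 18 hours at 37 degrees C. Viability was read by CellTiter-Glo luminescence. Media-only wells were set as complete cell-killing and DMSO as no toxicity.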
* = called active by the depositor; ? = inconclusive; · = not tested or not shown; ! = not active in a repeat; [ ] = remark or other dose. The call rests on the fitted dose curve; in most records, active means well fitted curve in the direction sought with a large enough effect; inconclusive means small, poorly fitted or top-dose-only effect, or another doubt; inactive means no such curve, though single readings can be large; an effect the other way counts as inactive or inconclusive. Potency means the concentration at half of the fitted maximal effect.

SMILES	DT40 TDP1 no CPT	TGFb SMAD3 inh	HT1080 IDH1KD tx	HT1080NT lethal	TDP1 cell CPT	HepG2 viability
CCN1C(=O)[C@H]2[C@@H](c3ccc(-c4ccc(Cl)c(Cl)c4)cc3)N[C@@](C)(C(=O)OC)[C@H]2C1=O	8.2µM*	-17%	0%	-9%	8.2µM*	-22%
Cc1ccc(C(=O)NCC(=O)OCC(=O)/C=C2\N(C)c3ccccc3C2(C)C)cc1C	?	-20%	1%	-2%	16µM*	-38%
CCCCCNC(=O)C(c1ccc(OC)cc1)n1c(=O)c(-c2cc3ccccc3[nH]2)nc2ccccc21 (stereo not drawn)	?	·	-23%	-26%	?	·
Cc1sc2ncn(CC(=O)N3CCN(c4ccccc4)CC3)c(=O)c2c1S(=O)(=O)N1CCC(C)CC1	23µM*	?	·	·	?	-20%
CC1(C)Cc2cccc(Oc3cc(NN4CCCCC4)c([N+](=O)[O-])cc3[N+](=O)[O-])c2O1	16µM*	-1%	9%	-1%	?	-1%
CCOC(=O)CC(=O)Nc1c(C)cc(C)cc1C	5%	-11%	-1%	7%	-2%	3%
O=C(Nc1ccc(S(=O)(=O)Nc2ccc(F)cc2)cc1)c1ccc(CN2CCOCC2)cc1	18µM*	-26%	?	-26%	?	-4%
S=c1[nH]nc(SCc2ccccc2)c2[nH]cnc12	4.6µM*	-4%	-8%	-9%	?	-12%
CCOc1ccccc1N(C)C(=O)Cn1cnc2onc(-c3ccc(F)cc3)c2c1=O	21µM*	11%	·	·	?	-49%
NS(=O)(=O)c1cccc(NC(=O)c2cc(=O)c3ccccc3o2)c1	-19%	-6%	12%	8%	12%	3%
CCCNC(=O)N1CCN(S(=O)(=O)c2ccc3c(c2)OCCO3)CC1	-13%	-10%	-9%	0%	-9%	-10%
COc1ccc2oc(=N)c(C(=O)Nc3ccc(Cl)cc3)cc2c1	13%	127%	10%	13%	-8%	-1%
CC1CCC(C(=O)NC(C(=O)N2CCc3ccccc3C2)C(C)C)CC1 (stereo not drawn)	?	-3%	-10%	-9%	16µM*	-20%
CC(C)(C)C(=O)Nc1nnc([C@H]2C[C@H](O)[C@@H](CO)O2)s1	10%	10%	5%	26%	1%	-2%
CN(Cc1nc2ccccc2c(=O)[nH]1)C(=O)c1cc(C2CC2)nn1-c1ccccc1	?	-22%	-1%	-13%	13µM*	11%
CC(C)C[C@H](NC(=O)OC(C)(C)C)C(=O)N[C@@H](CO)[C@H](O)[C@@H]1C[C@@H]1C(=O)NC1CCCCC1	-6%	1%	1%	-2%	-13%	-24%
Cc1ccccc1COc1cccn2c(N(C)C(=O)CCC3CCCC3)c(C)nc12	23µM*	?	?	?	?	-36%
CC(Oc1ccccc1F)C(=O)NNC(=O)c1ccc(F)c(S(=O)(=O)N2CCOCC2)c1 (stereo not drawn)	2%	6%	4%	2%	12%	-26%
CCCCCC(CC(=O)NO)C(=O)NC(C(=O)N1CCCC1CO)C(C)C (stereo not drawn)	1.8µM*	14%	-20%	-10%	2.6µM*	-15%
O=C(c1ccccc1F)N(Cc1cc2cc3c(cc2nc1N1CCOCC1)CCC3)CC1CCCO1 (stereo not drawn)	?	·	·	·	-10%[9.04 µM]	·
O=C(Nc1nc(-c2ccc3c(c2)OCO3)cs1)C1CC1	2.3µM*	-23%	10%	15%	2.3µM*	-33%
Cc1ccc(C(=O)NCC(=O)OCCCOC(=O)CNC(=O)c2ccc(C)c(C)c2)cc1C	-13%	2%	0%	0%	-16%	-24%
O=C(NCCc1ccccc1)C1CCC(=O)N(CCCN2CCCC2=O)C1 (stereo not drawn)	23%	-5%	4%	-1%	-11%	10%
CC(Nc1nc(-c2ccc(F)cc2)cs1)c1nc2cc(C(F)(F)F)ccc2n1CCOCCO (stereo not drawn)	?	-15%	3%	10%	?	-18%
COc1ccc(NC(=S)N(CCCN2CCCC(C)C2)Cc2cccs2)cc1 (stereo not drawn)	29µM*	-1%	-6%	-8%	?	-4%
SMILES	DT40 TDP1 no CPT	TGFb SMAD3 inh	HT1080 IDH1KD tx	HT1080NT lethal	TDP1 cell CPT	HepG2 viability
CC1=C([N+](=O)[O-])C(c2ccc(Cl)cc2)NC(=O)N1 (stereo not drawn)	-4%	12%	-13%	-5%	7%	2%
CC(C)CC1C(=O)N(Cc2cn(CCC3OCCCO3)nn2)CCS(=O)(=O)N1Cc1ccc(-c2ccc(Cl)c(Cl)c2)cc1 (stereo not drawn)	16µM*	?	?	?	15µM*	-56%
Cc1c(C=O)c2ccccn2c1C(=O)c1ccc(Cl)c([N+](=O)[O-])c1	16µM*	0%	0%	1%	?	0%
COc1ccc(CCNC(=O)c2ccc(Cn3c(=O)c4ccccc4n(Cc4cccc(F)c4)c3=O)cc2)cc1OC	16µM*	?	·	·	16µM*	-8%
C(=Nc1ccc(/C=C/c2ccnc3ccccc23)cc1)c1ccc2c(c1)OCO2	18µM*	0%	·	·	?	-37%
COc1ccc(-c2c(C(=O)c3ccccc3)[nH]c(N)c2C(N)=O)cc1OC	-4%	·	-1%	5%	?	·
COc1ccccc1-c1nnc(NC(=O)c2ccc3c(c2)OCO3)s1	2.1µM*	5%	?	-20%	2.3µM*	4%
O=C(NCCc1ccccc1)c1cnc2sc(N3CCCCCC3)nn2c1=O	13µM*	0%	·	·	?	-14%
COc1ccccc1OCc1nnc(SCC(=O)c2cc(Cl)ccc2OC)o1	?	26%	-22%	-24%	?	-42%
COc1ccc(-c2nnc(SCC(=O)Oc3cccc(C)c3C)o2)cc1	3%	2%	·	·	6%	14%
Cc1ccc(C(C)NC(=O)c2ccco2)cc1C (stereo not drawn)	-13%	-21%	0%	-5%	-19%	-1%
S=C(NN=Cc1ccccn1)N(Cc1ccccn1)Cc1ccccn1	0.92µM*	?	?	-21%	0.65µM*	-21%
